Measured values: PubChem BioAssay (NCI)
The panel holds about 79,000 compounds, 15% with a hit somewhere; the sample as a whole holds those more often. Calls of active or inactive are those of the source. Cut-off read from the data, not from the text of the source: active = growth inhibition above about 70%; inactive = the rest.

Legend:
[1] = NCI Yeast Anticancer Drug Screen. Data for the rad50 strain (AID 155);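 note: 0% = growth of vehicle-only cultures of the same strain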; details: S. cerevisiae rad50 strain growth inhibition, stronger effect = higher value
Outline: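 Yeast carrying a defined DNA repair defect were exposed to test compounds, and growth was compared with vehicle-treated controls to give percent inhibition.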

[2] = NCI Yeast Anticancer Drug Screen. Data for the mec2-1 strain (AID 157); details: S. cerevisiae mec2-1 strain, stronger effect = higher value
Outline: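 Vehicle-treated cultures served as reference for growth inhibition of compound-exposed mec2-1 yeast.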

[3] = NCI Yeast Anticancer Drug Screen. Data for the sgs1 mgt1 strain (AID 161);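 note: 0% = growth of cultures given vehicle only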; details: S. cerevisiae sgs1 mgt1 strain, stronger effect = higher value
Outline: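 Inhibition of yeast growth, normalised to vehicle-treated controls, is reported for a strain bearing genetic alterations in DNA damage repair.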

[4] = NCI Yeast Anticancer Drug Screen. Data for the bub3 strain (AID 167); details: S. cerevisiae bub3 mutant strain, stronger effect = higher value
Outline: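 Compounds were applied to a genetically altered yeast strain carrying a cell-cycle control defect. Growth inhibition was scored against vehicle-treated controls.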

[5] = NCI Yeast Anticancer Drug Screen. Data for the mlh1 rad18 strain (AID 175); details: S. cerevisiae mlh1 rad18 strain growth inhibition, stronger effect = higher value
Outline: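 Vehicle-treated cultures served as the reference for growth inhibition in a yeast strain carrying DNA damage repair alterations exposed to each compound.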

[6] = NCI Yeast Anticancer Drug Screen. Data for the cln2 rad14 strain (AID 165);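 note: 0% = growth equal to vehicle treated cultures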; details: S. cerevisiae cln2 rad14 strain, stronger effect = higher value
Outline: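 Each compound was tested on cln2 rad14 yeast. Inhibition of growth was calculated against vehicle-exposed controls.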

[7] = at 5.0 µM (retest, dose inferred, filed as 0.5)
[8] = at 50.0 µM (retest, dose inferred, filed as 5.0)

Measured: growth inhibition

Nc1ccccc1CCc1ccccc1
active: [1]; [8] 79% | [1]; at 50.0 µM 96.9% | [2]; [8] 74% | [2]; at 50.0 µM 84.5% | [3]; [8] 85% | [4]; [8] 74% | [4]; at 50.0 µM 90.8% | [5]; [8] 91% | [5]; at 50.0 µM 85.7%
inactive: [1]; [7] 0% | [2]; [7] 0% | [3]; [7] 2% | [3]; at 50.0 µM 41.8% | [4]; [7] 0% | [5]; [7] 28%

O=[N+]([O-])c1ccc2c(Nc3ccccc3-c3ccccc3Nc3c4ccccc4nc4cc([N+](=O)[O-])ccc34)c3ccccc3nc2c1
active: [1]; [8] 96% | [1]; at 50.0 µM 90.9% | [2]; [8] 98% | [2]; at 50.0 µM 90% | [3]; [8] 98% | [3]; at 50.0 µM 91% | [6]; [8] 98% | [6]; at 50.0 µM 90.8% | [5]; [8] 96% | [5]; at 50.0 µM 88.9%
inactive: [1]; [7] 29% | [2]; [7] 22% | [3]; [7] 18% | [6]; [7] 30% | [5]; [7] 38%

CCC1=C(C)/C(=C/c2[nH]c(C(Br)Br)c(CC)c2C)N=C1C(Br)Br
inactive: [1]; [7] -1% | [1]; at 50.0 µM 30.6% | [2]; [7] -6% | [2]; at 50.0 µM 45.1% | [3]; [7] 2% | [3]; at 50.0 µM 26% | [6]; [7] -6% | [4]; [7] 0% | [4]; at 50.0 µM 49.3% | [5]; [7] 0% | [5]; at 50.0 µM 45.6%
active: [1]; [8] 98% | [2]; [8] 99% | [3]; [8] 99% | [6]; [8] 97% | [6]; at 50.0 µM 75.2% | [4]; [8] 93% | [5]; [8] 98%

CSCCOC(=O)c1cc(NC(=S)c2ccoc2C)ccc1Cl
inactive: [1]; [7] 13% | [2]; [7] -8% | [2]; at 50.0 µM 68.9% | [3]; [7] 10% | [3]; at 50.0 µM 66.4% | [4]; [7] 17% | [5]; [7] -7% | [5]; at 50.0 µM 63%
active: [1]; [8] 78% | [1]; at 50.0 µM 82.5% | [2]; [8] 78% | [3]; [8] 85% | [4]; [8] 88% | [4]; at 50.0 µM 73.9% | [5]; [8] 85%

c1cc2c(c3c1CN(C1CCCCC1)CO3)OCN(C1CCCCC1)C2
inactive: [1]; [7] 2% | [1]; [8] 19% | [1]; at 50.0 µM -11% | [2]; [7] 4% | [2]; [8] 10% | [2]; at 50.0 µM -29.6% | [3]; [7] 6% | [3]; [8] 16% | [3]; at 50.0 µM 32.1% | [6]; [7] -12% | [6]; [8] 16% | [6]; at 50.0 µM -27.2% | [4]; [7] 5% | [4]; [8] 28% | [4]; at 50.0 µM 65% | [5]; [7] 6% | [5]; [8] 10% | [5]; at 50.0 µM 12.4%

C/C(=N/O)C1CC(CCC2([N+](=O)[O-])CCC(C)(O)C(/C(C)=N/O)C2)([N+](=O)[O-])CCC1(C)O (configuration not stated)
inactive: [1]; [7] 0% | [1]; [8] -8% | [1]; at 50.0 µM 12.7% | [2]; [7] 3% | [2]; [8] -1% | [2]; at 50.0 µM 11.3% | [3]; [7] -1% | [3]; [8] -4% | [3]; at 50.0 µM -7.15% | [6]; [7] 5% | [6]; [8] -12% | [6]; at 50.0 µM 15.3% | [5]; [7] 1% | [5]; [8] 0% | [5]; at 50.0 µM 19.9%

CC(C)(C)CC(C)(C)NCc1cc(Cl)cc(Cc2cc(Cl)ccc2O)c1O
inactive: [1]; [7] 10% | [1]; at 50.0 µM 28.9% | [2]; [7] 9% | [2]; at 50.0 µM 46% | [3]; [7] 8% | [3]; at 50.0 µM 48.7% | [4]; [7] 4% | [4]; at 50.0 µM 20.4% | [5]; [7] 19%
active: [1]; [8] 97% | [2]; [8] 98% | [3]; [8] 98% | [4]; [8] 98% | [5]; [8] 98% | [5]; at 50.0 µM 78.7%

CN(C)CC(CN(C)C)C(=O)c1ccc2c(c1)OCO2
active: [1]; at 50.0 µM 84.7% | [2]; at 50.0 µM 87% | [3]; at 50.0 µM 92.6% | [5]; at 50.0 µM 93%
inactive: [1]; [7] -8% | [1]; [8] -30% | [2]; [7] -15% | [2]; [8] -13% | [3]; [7] -10% | [3]; [8] -20% | [6]; [7] -6% | [6]; [8] -8% | [6]; at 50.0 µM 58.1% | [4]; [7] -5% | [4]; [8] 25% | [4]; at 50.0 µM 58.6% | [5]; [7] 0% | [5]; [8] -20%

COC(=O)c1ccc(-c2ccccc2)cc1
active: [1]; [8] 83% | [1]; at 50.0 µM 82.3% | [2]; [8] 94% | [2]; at 50.0 µM 99.2% | [3]; [8] 82% | [3]; at 50.0 µM 98% | [5]; [8] 86% | [5]; at 50.0 µM 96.8%
inactive: [1]; [7] -1% | [2]; [7] 1% | [3]; [7] 3% | [6]; [7] -2% | [6]; [8] 55% | [6]; at 50.0 µM 44.2% | [5]; [7] 2%

O=C(/N=C1\N=Nc2nc(C(C(=O)c3cccs3)c3nc4n(c3O)/C(=N/C(=O)Nc3ccc(Cl)cc3)N=N4)c(O)n21)Nc1ccc(Cl)cc1 (configuration not stated)
inactive: [1]; [7] -22% | [1]; [8] 5% | [1]; at 50.0 µM 38.7% | [2]; [7] -12% | [2]; [8] 23% | [2]; at 50.0 µM 63.4% | [3]; [7] -1% | [3]; [8] 7% | [3]; at 50.0 µM 66.2% | [6]; [7] -33% | [6]; [8] 7% | [6]; at 50.0 µM 63.6% | [4]; [7] -38% | [4]; [8] 27% | [4]; at 50.0 µM 66.8% | [5]; [7] -27% | [5]; [8] 43% | [5]; at 50.0 µM 49.3%

CC(=O)N1OC2(C)c3ccccc3C1(C)c1ccccc12
active: [1]; [7] 99% | [1]; [8] 94% | [1]; at 50.0 µM 99.2% | [2]; [7] 99% | [2]; [8] 97% | [2]; at 50.0 µM 99.4% | [3]; [7] 99% | [3]; [8] 96% | [3]; at 50.0 µM 97.9% | [6]; [7] 98% | [6]; [8] 95% | [6]; at 50.0 µM 99.2% | [5]; [7] 99% | [5]; [8] 95% | [5]; at 50.0 µM 99.1%
